Inconclusive results are not listed. A number with no mark means an inactive call. Active and inactive are the calls of the source. Calls come from the whole dose curve; as a rule, active = well fitted inhibition curve with a large enough effect; inconclusive = small, poorly fitted or top-dose-only effect; inactive = flat fitted curve, though single readings scatter.
Each compound was assayed on W2 (assay: qHTS profiling for inhibitors of Plasmodium falciparum proliferation (AID 504749)). Settings: P. falciparum in erythrocytes, SYBR Green DNA, 72 h; series mostly up to 28.7 µM.
How it was run: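 Quantitative HTS: compounds pinned into medium, infected erythrocytes added (0.3% parasitemia, 2.5% hematocrit), 72 h culture at 37 C under 5% CO2. Saponin/Triton lysis with SYBR Green I, overnight RT, then fluorescence read.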
Note: nearly all actives have a fitted effect of over 60% in size.
Potency is the fitted concentration of half-maximal effect.

Question: For Nc1ccc(O)c(C(=O)O)c1, which Potency is on record?
Answer: inactive

Question: For c1ccc2sc(SSc3nc4ccccc4s3)nc2c1, which Potency is on record?
Answer: inactive

Question: For [O-][n+]1ccccc1SSc1cccc[n+]1[O-], which Potency is on record?
Answer: 757 nM (active)

Question: Which Potency does the source give for Nc1ccc(C(=O)O)c(O)c1 here?
Answer: inactive

Question: Cc1c(Nc2ncccc2C(=O)O)cccc1C(F)(F)F was tested. Which Potency did it give?
Answer: inactive

Question: Which Potency does the source give for CN1[C@@H]2CC[C@H]1CC(OC(c1ccccc1)c1ccccc1)C2 (stereo partly specified) here?
Answer: 1900 nM (active)

Question: How did the Potency turn out when O=C(O)[C@H](CC(=O)N1C[C@H]2CCCC[C@H]2C1)Cc1ccccc1 was run?
Answer: inactive

Question: Which Potency does the source give for O=C(/C=C/c1ccccc1)NCCO here?
Answer: inactive

Question: Which Potency does the source give for CC1(C)S[C@@H]2[C@H](NC(=O)[C@H](NC(=O)N3CCN(S(C)(=O)=O)C3=O)c3ccccc3)C(=O)N2[C@H]1C(=O)O here?
Answer: inactive

Question: For O=C(CCN1CCN(CCO)CC1)N1c2ccccc2Sc2ccc(C(F)(F)F)cc21, which Potency is on record?
Answer: 7570 nM (active)

Question: With CCOc1ccc2nc(S(N)(=O)=O)sc2c1 as the compound, how does the Potency read?
Answer: inactive

Question: O=C(Nc1ccc(C(=O)O)c(O)c1)c1ccccc1 was tested. Which Potency did it give?
Answer: inactive

Question: With CN1[C@@H]2CC[C@H]1CC(OC(=O)C(CO)c1ccccc1)C2 (stereo partly specified) as the compound, how does the Potency read?
Answer: inactive

Question: For COc1cc(/C=C/C(=O)N2CCN(CC(=O)N3CCCC3)CC2)cc(OC)c1OC, which Potency is on record?
Answer: inactive

Question: How did the Potency turn out when CCCCCCCCCCCCCCCC(=O)OC(C)C was run?
Answer: inactive

What follows are compounds tested on CRL-7250 (assay: Cytotoxic Profiling of Annotated Libraries Using Quantitative High-Throughput Screening (AID 1296008; for max response: % is set by controls: 0 for no effect and ±100 for the full control effect)). Settings: Five cell lines viability, CellTiter-Glo ATP luminescence, 48-72 h; max response: stronger effect = lower value.
How it was run: (§1)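 Compounds were pin-transferred onto cells and incubated 48 or 72 hr at 37 degree Celsius, 95% humidity. CellTiter-Glo was added, plates sat 10 min at room temperature, then ATP-coupled luminescence was imaged as the viability read-out.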

Question: With Nc1ccc(O)c(C(=O)O)c1 as the compound, how does the outcome read?
Answer: inactive

Question: With CC(C(=O)O)c1ccc(C(=O)c2ccccc2)s1 (stereo unspecified) as the compound, how does the outcome read?
Answer: inactive

Question: Which max response does the source give for CC(C)(C)c1nnc(NS(=O)(=O)c2ccc(N)cc2)s1 here?
Answer: 2.87%

Question: For CN(C)CCn1nnnc1SCC1=C(C(=O)O)N2C(=O)[C@@H](NC(=O)Cc3csc(N)n3)[C@H]2SC1, which max response is on record?
Answer: -7.23%

Question: c1ccc2sc(SSc3nc4ccccc4s3)nc2c1 was tested. Which max response did it give?
Answer: 1.15%

Question: How did the Potency turn out when COC(=O)Nc1nc2ccc(C(=O)C3CC3)cc2[nH]1 was run?
Answer: 2990 nM (active)

Question: [O-][n+]1ccccc1SSc1cccc[n+]1[O-] was tested. Which Potency did it give?
Answer: 461 nM (active)

Question: For Nc1ccc(C(=O)O)c(O)c1, which max response is on record?
Answer: -0.825%

Question: For Cc1c(Nc2ncccc2C(=O)O)cccc1C(F)(F)F, which max response is on record?
Answer: -2.3%

Question: How did the max response turn out when CN1[C@@H]2CC[C@H]1CC(OC(c1ccccc1)c1ccccc1)C2 (stereo partly specified) was run?
Answer: 0.151%

Question: With O=[N+]([O-])c1ccc(CNc2nc(NCc3cccc(C(F)(F)F)c3)nc3nc[nH]c23)cc1 as the compound, how does the max response read?
Answer: -5.54%

Question: O=C(O)[C@H](CC(=O)N1C[C@H]2CCCC[C@H]2C1)Cc1ccccc1 was tested. Which max response did it give?
Answer: -6.27%

Question: CO[C@@]1(NC(=O)Cc2cccs2)C(=O)N2C(C(=O)O)=C(COC(N)=O)CS[C@@H]21 was tested. Which outcome did it give?
Answer: inactive

Question: Which max response does the source give for Nc1ccc([N+](=O)[O-])cc1O here?
Answer: -25%

Question: How did the outcome turn out when O=C(O)Cc1ccc2c(c1)C(=O)c1ccccc1CO2 was run?
Answer: inactive

Question: COc1ccnc2c1CCCCC2S(=O)c1nc2ccccc2[nH]1 (stereo unspecified) was tested. Which max response did it give?
Answer: -8.92%

Question: Which max response does the source give for CCCCCCCCCCCCOCCO here?
Answer: -9.14%

Question: How did the Potency turn out when CCCSc1ccc2nc(NC(=O)OC)[nH]c2c1 was run?
Answer: 5960 nM (active)

Question: For O=C(/C=C/c1ccccc1)NCCO, which outcome is on record?
Answer: inactive

Question: Which max response does the source give for CC1(C)S[C@@H]2[C@H](NC(=O)[C@H](NC(=O)N3CCN(S(C)(=O)=O)C3=O)c3ccccc3)C(=O)N2[C@H]1C(=O)O here?
Answer: 4.22%

Question: How did the max response turn out when O=C(CCN1CCN(CCO)CC1)N1c2ccccc2Sc2ccc(C(F)(F)F)cc21 was run?
Answer: -6.26%

Question: For CCOc1ccc2nc(S(N)(=O)=O)sc2c1, which max response is on record?
Answer: -14%

Question: With O=C(Nc1ccc(C(=O)O)c(O)c1)c1ccccc1 as the compound, how does the outcome read?
Answer: inactive

Question: How did the outcome turn out when CCCCCCCC/C=C/C(=O)O was run?
Answer: inactive

Question: CN1[C@@H]2CC[C@H]1CC(OC(=O)C(CO)c1ccccc1)C2 (stereo partly specified) was tested. Which max response did it give?
Answer: -9.68%

Question: CC(=O)SCC(CC(=O)c1ccc(C)cc1)C(=O)O (stereo unspecified) was tested. Which max response did it give?
Answer: 2.17%

Question: With COC(=O)[C@H]1[C@H]2C[C@@H]3c4[nH]c5cc(OC)ccc5c4CCN3C[C@H]2C[C@@H](OC(=O)/C=C/c2cc(OC)c(OC)c(OC)c2)[C@@H]1OC as the compound, how does the max response read?
Answer: -14.2%

Question: Which outcome does the source give for C[N+]1(C)[C@@H]2CC(OC(=O)[C@H](CO)c3ccccc3)C[C@H]1[C@@H]1O[C@@H]12 (stereo partly specified) here?
Answer: inactive

Question: For COc1cc(/C=C/C(=O)N2CCN(CC(=O)N3CCCC3)CC2)cc(OC)c1OC, which max response is on record?
Answer: -2.29%

Question: Cc1ccc2c(n1)Oc1ccc(C(C)C(=O)OCC(=O)N(C)C)cc1C2 (stereo unspecified) was tested. Which max response did it give?
Answer: 4.34%

Question: Which max response does the source give for CCCCCCCCCCCCCCCC(=O)OC(C)C here?
Answer: 3.48%

Question: With COc1cccc2c1C(=O)c1c(O)c3c(c(O)c1C2=O)C[C@@](O)(C(=O)CO)C[C@@H]3O[C@H]1C[C@H](N)[C@H](O[C@@H]2CCCCO2)[C@H](C)O1 as the compound, how does the Potency read?
Answer: 2370 nM (active)

Question: For CCNc1nc2c(ncn2[C@H]2C[C@H](O)[C@@H](CO)O2)c(=O)[nH]1, which max response is on record?
Answer: 0.139%

What follows are compounds tested on HEK293 in the same assay as above. Settings: Five cell lines viability, CellTiter-Glo ATP luminescence, 48-72 h; max response: stronger effect = lower value.
How it was run: as §1

Question: Nc1ccc(O)c(C(=O)O)c1 was tested. Which max response did it give?
Answer: -8.37%

Question: How did the max response turn out when CC(C(=O)O)c1ccc(C(=O)c2ccccc2)s1 (stereo unspecified) was run?
Answer: 0.794%

Question: With CC(C)(C)c1nnc(NS(=O)(=O)c2ccc(N)cc2)s1 as the compound, how does the max response read?
Answer: -1.6%

Question: CN(C)CCn1nnnc1SCC1=C(C(=O)O)N2C(=O)[C@@H](NC(=O)Cc3csc(N)n3)[C@H]2SC1 was tested. Which max response did it give?
Answer: -4.49%

Question: c1ccc2sc(SSc3nc4ccccc4s3)nc2c1 was tested. Which max response did it give?
Answer: 3.28%

Question: How did the Potency turn out when COC(=O)Nc1nc2ccc(C(=O)C3CC3)cc2[nH]1 was run?
Answer: 750 nM (active)

Question: Which Potency does the source give for [O-][n+]1ccccc1SSc1cccc[n+]1[O-] here?
Answer: 411 nM (active)

Question: Which max response does the source give for Nc1ccc(C(=O)O)c(O)c1 here?
Answer: 3.06%

Question: How did the max response turn out when Cc1c(Nc2ncccc2C(=O)O)cccc1C(F)(F)F was run?
Answer: -18.7%

Question: How did the max response turn out when CN1[C@@H]2CC[C@H]1CC(OC(c1ccccc1)c1ccccc1)C2 (stereo partly specified) was run?
Answer: -16.7%

Question: Which max response does the source give for O=[N+]([O-])c1ccc(CNc2nc(NCc3cccc(C(F)(F)F)c3)nc3nc[nH]c23)cc1 here?
Answer: -22%

Question: For O=C(O)[C@H](CC(=O)N1C[C@H]2CCCC[C@H]2C1)Cc1ccccc1, which max response is on record?
Answer: -22.3%

Question: For CO[C@@]1(NC(=O)Cc2cccs2)C(=O)N2C(C(=O)O)=C(COC(N)=O)CS[C@@H]21, which outcome is on record?
Answer: inactive

Question: With Nc1ccc([N+](=O)[O-])cc1O as the compound, how does the max response read?
Answer: -27.4%

Question: How did the max response turn out when O=C(O)Cc1ccc2c(c1)C(=O)c1ccccc1CO2 was run?
Answer: -3.93%

Question: Which max response does the source give for COc1ccnc2c1CCCCC2S(=O)c1nc2ccccc2[nH]1 (stereo unspecified) here?
Answer: -19.1%

Question: Which max response does the source give for CCCCCCCCCCCCOCCO here?
Answer: -2.23%

Question: How did the Potency turn out when CCCSc1ccc2nc(NC(=O)OC)[nH]c2c1 was run?
Answer: 750 nM (active)

Question: O=C(/C=C/c1ccccc1)NCCO was tested. Which max response did it give?
Answer: -1.9%

Question: How did the max response turn out when CC1(C)S[C@@H]2[C@H](NC(=O)[C@H](NC(=O)N3CCN(S(C)(=O)=O)C3=O)c3ccccc3)C(=O)N2[C@H]1C(=O)O was run?
Answer: -0.837%

Question: With O=C(CCN1CCN(CCO)CC1)N1c2ccccc2Sc2ccc(C(F)(F)F)cc21 as the compound, how does the max response read?
Answer: -1.82%

Question: CCOc1ccc2nc(S(N)(=O)=O)sc2c1 was tested. Which max response did it give?
Answer: -2.22%

Question: For O=C(Nc1ccc(C(=O)O)c(O)c1)c1ccccc1, which outcome is on record?
Answer: inactive

Question: Which max response does the source give for CCCCCCCC/C=C/C(=O)O here?
Answer: 0.673%

Question: For CN1[C@@H]2CC[C@H]1CC(OC(=O)C(CO)c1ccccc1)C2 (stereo partly specified), which max response is on record?
Answer: 2.75%

Question: How did the outcome turn out when CC(=O)SCC(CC(=O)c1ccc(C)cc1)C(=O)O (stereo unspecified) was run?
Answer: inactive

Question: For COC(=O)[C@H]1[C@H]2C[C@@H]3c4[nH]c5cc(OC)ccc5c4CCN3C[C@H]2C[C@@H](OC(=O)/C=C/c2cc(OC)c(OC)c(OC)c2)[C@@H]1OC, which max response is on record?
Answer: -6.09%

Question: With C[N+]1(C)[C@@H]2CC(OC(=O)[C@H](CO)c3ccccc3)C[C@H]1[C@@H]1O[C@@H]12 (stereo partly specified) as the compound, how does the outcome read?
Answer: inactive

Question: With COc1cc(/C=C/C(=O)N2CCN(CC(=O)N3CCCC3)CC2)cc(OC)c1OC as the compound, how does the max response read?
Answer: 1.99%

Question: Which outcome does the source give for Cc1ccc2c(n1)Oc1ccc(C(C)C(=O)OCC(=O)N(C)C)cc1C2 (stereo unspecified) here?
Answer: inactive

Question: Which max response does the source give for CCCCCCCCCCCCCCCC(=O)OC(C)C here?
Answer: -10.5%

Question: How did the Potency turn out when COc1cccc2c1C(=O)c1c(O)c3c(c(O)c1C2=O)C[C@@](O)(C(=O)CO)C[C@@H]3O[C@H]1C[C@H](N)[C@H](O[C@@H]2CCCCO2)[C@H](C)O1 was run?
Answer: 84.1 nM (active)

Question: How did the outcome turn out when CCNc1nc2c(ncn2[C@H]2C[C@H](O)[C@@H](CO)O2)c(=O)[nH]1 was run?
Answer: inactive
